Data: PubChem BioAssay (NCI)
About 83,000 compounds went through this panel and 20% of them were active in at least one assay; those are over-represented in the sample as a whole.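 Step 1: grow cells in 96-well plates. Step 2: add test compound at a single concentration. Step 3: incubate 48 h. Step 4: record percent growth.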 Unmarked numbers belong to inactive results. The source made the active and inactive calls. How the source made its calls: active means growth percent below 10; inactive means the rest.

Legend:
Assay in all cases: NCI-60 one-dose screen, 48 h (100 = growth as untreated, 0 = no growth, -100 = all killed)
Conditions in all cases: 10 µM
NCI-H23 lung = test system: NCI-H23 lung
NCI-H226 lung = test system: NCI-H226 lung
NCI-H322M lung = test system: NCI-H322M lung
HOP-62 NSCLC = test system: HOP-62 NSCLC
NCI-H460 lung = test system: NCI-H460 lung
HOP-92 NSCLC = test system: HOP-92 NSCLC
NCI-H522 lung = test system: NCI-H522 lung
A549/ATCC NSCLC = test system: A549/ATCC NSCLC
786-0 renal = test system: 786-0 renal
COLO 205 colon = test system: COLO 205 colon
DU-145 prostate = test system: DU-145 prostate
K-562 leukemia = test system: K-562 leukemia
MALME-3M melanoma = test system: MALME-3M melanoma
MDA-MB-231 breast = test system: MDA-MB-231 breast
RXF 393 renal = test system: RXF 393 renal
SF-268 CNS = test system: SF-268 CNS
SF-295 CNS = test system: SF-295 CNS
SF-539 CNS = test system: SF-539 CNS
UACC-257 melanoma = test system: UACC-257 melanoma
M14 melanoma = test system: M14 melanoma

Row | Compound | growth (NCI-H23 lung) | growth (NCI-H226 lung) | growth (NCI-H322M lung) | growth (HOP-62 NSCLC) | growth (NCI-H460 lung) | growth (HOP-92 NSCLC) | growth (NCI-H522 lung) | growth (A549/ATCC NSCLC) | growth (786-0 renal) | growth (COLO 205 colon) | growth (DU-145 prostate) | growth (K-562 leukemia) | growth (MALME-3M melanoma) | growth (MDA-MB-231 breast) | growth (RXF 393 renal) | growth (SF-268 CNS) | growth (SF-295 CNS) | growth (SF-539 CNS) | growth (UACC-257 melanoma) | growth (M14 melanoma)
1 | N#Cc1ccc(-n2cnc(NC(=O)[C@H]3CCN(C#N)C3)c2)cc1 | 19.8% | 26.4% | 43.5% | 23% | 15.3% | 42% | -37.8% (active) | 23.8% | 23.7% | -55.3% (active) | 29.7% | 17.8% | -14.1% (active) | 14.8% | -54.8% (active) | 29.9% | 42% | -9.26% (active) | 42.3% | 29.1%
2 | COc1ccc(COC(=O)CC(C)C)cc1 | 93.1% | 95.1% | 101% | 106% | 108% | 99% | 79.1% | 89.5% | 94.4% | 109% | 107% | 96.1% | 100% | 106% | 101% | 93% | 97.1% | 96.1% | 87.7% | 99.6%
3 | Cc1ncc([N+](=O)[O-])n1CCOc1ccc(C(=O)/C=C/c2ccc(C(F)(F)F)cc2)cc1 | 88% | 76.2% | 66.4% | 88.9% | 79.5% | 67.1% | 67.1% | 55.5% | 63.3% | 61.2% | 56.4% | 14% | 81.8% | 82.9% | 64.1% | 77.4% | 73.8% | 57.5% | 82.9% | 79.7%
4 | CC(C)C[C@H](NC(=O)Cn1ccc2ccccc2c1=O)B(O)O | 74.5% | 11.5% | 102% | 98.4% | 106% | 99% | 28.6% | 84.9% | 70.3% | 62.2% | 73.5% | 64% | 39.6% | 88% | 10.3% | 79.6% | 69.5% | 15.9% | 42.1% | 56%
5 | COc1ccccc1S(=O)(=O)Nc1ccc2c(c1)CN(C)C(=O)N2 | 56.7% | 63% | 42.9% | 44.3% | 55.8% | 2.37% (active) | 26.1% | 50.5% | 72.7% | 38.4% | 77.8% | 28.6% | 32.2% | 54.7% | 73.3% | 72.9% | 5.34% (active) | 50.1% | 33.8% | 47.8%
6 | O=C(O)CCCN1C(=O)NC2(C1=O)c1ccccc1-c1ccccc12 | 93.2% | 91.1% | 101% | 102% | 105% | 88.5% | 80.4% | 90.2% | 95.2% | 108% | 105% | 99% | 97.3% | 107% | 101% | 95.3% | 95.2% | 99.7% | 91.2% | 103%
7 | COc1cc(-c2c(C#N)c(N)n3c(nc4ccccc43)c2C#N)cc(Br)c1OC | 59.2% | 27.8% | 70.9% | 74.5% | 28.4% | -20.7% (active) | 39.8% | 4.73% (active) | 22.2% | 55.1% | 39.1% | 54.6% | 7.41% (active) | 12.6% | -9.32% (active) | 64% | 66% | 41.2% | 54% | 76%
8 | CCOC(=O)c1cc(-c2ccccc2)nc(N)n1 | 99.5% | 89.5% | 99% | 96.1% | 104% | 78.1% | 95.5% | 102% | 108% | 114% | 107% | 104% | 111% | 97.4% | 93.7% | 106% | 93.8% | 94.5% | 101% | 108%
9 | CC1(C)CNC(=O)N1 | 104% | 92.8% | 109% | 92.6% | 106% | 87% | 83.9% | 93.3% | 94.3% | 101% | 110% | 98.1% | 95.2% | 100% | 108% | 103% | 98.7% | 98.9% | 99.8% | 94.1%
10 | FC(F)(F)c1ccc(-c2nc(-c3nc4cc(Cl)c(Cl)cc4[nH]3)c3ccccn23)cc1 | 75.1% | 55.2% | 61.2% | 64% | 60.4% | 37.9% | 74.8% | 62% | 56.3% | 87.1% | 58.6% | 79.8% | 22.3% | 29.6% | 31.7% | 44.9% | 71.2% | 32.6% | 93.4% | 79.6%
11 | COc1ccc(-c2nc3sc(-c4ccccc4)c(-c4ccccc4)n3c2/C=C/c2ccc(F)cc2)cc1 | 97% | 107% | 103% | 95.9% | 92.9% | 94.5% | 106% | 83.8% | 100% | 99.6% | 103% | 107% | 96.6% | 86.7% | 89.4% | 97.8% | 97% | 92.1% | 99% | 83.1%
12 | NCCNc1ccc2cc(-c3nc4ccccc4[nH]3)c(=O)oc2c1 | 90.7% | 87.4% | 103% | 94.7% | 98.9% | 82.7% | 97.3% | 102% | 106% | 104% | 103% | 81.3% | 105% | 66% | 108% | 92.3% | 98.2% | 94.2% | 98.6% | 104%
13 | Cc1cnc(C=O)c2cccc([N+](=O)[O-])c12 | 98.7% | 77.7% | 103% | 91.7% | 106% | 61.2% | 96% | 104% | 99.7% | 106% | 92.3% | 51.3% | 81.1% | 93.4% | 93.1% | 88.5% | 89.9% | 90.1% | 107% | 95.9%
14 | CCCCOCCOCCOCc1cc2c(cc1Br)OCO2 | 99.3% | 97.4% | 91.8% | 92.7% | 111% | 85% | 80.4% | 91.2% | 100% | 107% | 107% | 94.7% | 94.8% | 97.1% | 108% | 103% | 100% | 92.5% | 101% | 110%
15 | C[N+]1(CC2CO2)CCCCCC1 (stereo not given) | 110% | 99.4% | 107% | 103% | 106% | 113% | 107% | 107% | 105% | 120% | 107% | 119% | 95.8% | 116% | 103% | 104% | 103% | 95.8% | 99.4% | 106%
16 | NC(N)=NS(=O)(=O)c1ccc(Nc2ccc3nnc(-c4ccncc4)n3n2)cc1 | 102% | 96.5% | 103% | 110% | 98.3% | 107% | -57.2% (active) | 108% | 104% | 111% | 111% | 95.3% | 98.1% | 102% | 106% | 102% | 116% | 100% | 127% | 105%
